An excerpt weighted towards active compounds, which were near 14% of everything screened.
MARV entry inh – inhibitors of Marburg virus binding or cell entry; Marburg virus pseudotyped entry inhibition, cell reporter; Potency, µM (series often up to 37.8 µM), usual class: inhibitors; 1.8% of 300,000 active; AID 540276; calls by dose curve; tested in HEK293 cells
HCV inhibitor – HCV inhibition; Huh7.5.1 HCVcc-Cre infection, luciferase reporter, 44 h; Potency, µM (series often up to 41.8 µM), usual class: inhibitors; 3.4% of 340,000 active; AID 651820
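1,000 cells/well; 4 h culture; + compound; + HCVcc-Cre (~0.5 moi); 44 h; luciferase substrate, RT 15 min; read 15 sec.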
Pf growth 96h – P. falciparum growth inhibition at 96 hour, primary screen for plastid delayed-death inhibitors | P. falciparum luciferase reporter growth, 96 h | Potency, µM (highest dose often 28.7 µM), actives largely listed as inhibitors | 6.9% of 320,000 active | AID 504834
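Parasite growth measured via integrated firefly luciferase reporter in P. falciparum. Infected erythrocytes at 2% hematocrit, 0.05% parasitemia final were treated 96 hours at 37 C under 5% CO2, and luminescence was read.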
Lassa entry inh – Lassa virus entry inhibition; Lassa virus pseudotype entry inhibition, cell reporter; Potency, µM (series often up to 37.9 µM), hits mostly inhibitors; 1.2% of 300,000 active; AID 540256; calls by dose curve; tested in HEK293 cells; note: nearly all actives have a fitted effect of over 50% in size
HCMV antiviral – blocks human cytomegalovirus replication | HFF cells, HCMV-luciferase reporter, 72 h; hits give low values | activity change, negative = inhibition, % at 57.5 µM | 4.5% of 410,000 active; in the data active = activity change below about -60%; inconclusive = no clear call, values can overlap the other calls; inactive = above about -39%
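Steps: HFFs plated, 16 h 37C; compounds added; HCMV-luciferase added to MOI 1 PFU/cell; 72 h 37C; OneGlo reagent, 5 min room temperature; luminescence read, normalized to controls.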
Pf growth 48h – inhibits P. falciparum growth in the first generation, 48 h; P. falciparum luciferase growth in erythrocytes, 48 h; Potency, µM (highest dose often 28.7 µM), hits mostly inhibitors; 5.9% of 310,000 active; AID 504832
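Here the parasites carry a stable luciferase gene and grow inside erythrocytes in Albumax-based RPMI medium with compound for one erythrocytic cycle. Activity is scored as loss of luminescent signal.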
Hits are given with their value; - = inactive; ? = inconclusive; . = not tested or not shown; + = active, no number. Unless noted, calls come from the whole dose curve; as a rule, active = well fitted inhibition curve with a large enough effect; inconclusive = small, poorly fitted or top-dose-only effect, or another doubt; inactive = no such curve, though single readings can be large or run the other way.

SMILES	MARV entry inh	HCV inhibitor	Pf growth 96h	Lassa entry inh	HCMV antiviral	Pf growth 48h
OCC1OC(n2cnc3ccccc32)CC1O (stereo not drawn)	.	-	-	.	-	-
COC(=O)c1ccc(C2NC(=S)N(c3ccccc3)C(C)=C2C(=O)Nc2ccccc2OC)cc1 (stereo not drawn)	?	?	.	6.5µM	-	13µM
O[C@@H]1CO[C@@H](C=Cc2ccccc2)[C@H]1OCc1cccc(Br)c1	-	.	.	?	.	.
CC1(C(=O)NC2CCCC2)CCC(=O)N1CCOc1ccccc1 (stereo not drawn)	.	.	.	.	-	.
O=C(NCc1ccccn1)c1cc(-c2ccccc2Cl)nc2ccccc12	-	-	?	-	-	9.3µM
O=C(Nc1cccc(-c2cnc3ccccc3n2)c1)C1CC(=O)N(c2ccccc2)C1 (stereo not drawn)	?	13µM	-	?	-	-
COc1cc(C2CC(=O)Oc3cc4c(cc32)OCO4)cc(OC)c1OC (stereo not drawn)	.	-	.	.	-	.
C#CCCCON=C1C[C@@H](O)[C@H](O)[C@H]2[C@@H]3C(=O)N(Cc4ccccc4)C(=O)[C@@H]3CC[C@H]12	-	.	.	.	.	.
CCN(c1ccccc1)S(=O)(=O)c1cc(C(=O)Nc2cccc(Cl)c2)ccc1F	?	?	?	13µM	-95	?
CCOC(=O)c1sc(NC(=O)c2cccs2)cc1C	?	?	.	?	-	-
COc1ccc(N2CC(O)=C(c3nc(-c4ccccc4)cs3)C2=N)cc1	.	-	0.47µM	.	-	?
CCN(CC)S(=O)(=O)c1ccc(NCCCn2ccnc2)c([N+](=O)[O-])c1	?	-	?	-	-62	?
Cc1ccc(-c2cc3nc(-c4ccccc4)cc(C(F)(F)F)n3n2)cc1	-	.	.	-	-	.
O=C1NC(c2ccccn2)Nc2sc3c(c21)CCC3 (stereo not drawn)	-	-	-	-	-103	-
Cc1ccc(S(=O)(=O)N(CC(=O)N2CCC(C)CC2)Cc2ccccc2F)cc1	?	-	.	?	-63	?
COc1ccc2c(c1)c(=O)c(C(=O)c1ccc(C)cc1)cn2Cc1ccccc1F	11µM	.	.	?	-69	.
CC(C)(C)S(=O)N1Cc2cc(C(=O)NCC(F)(F)F)nc(-c3cccc(-c4cccc(F)c4)c3)c2[C@@H]1CCO (stereo partly drawn)	.	.	.	.	-77	.
COc1ccc(NC(=O)NCCCN2CCN(c3ccccc3F)CC2)cc1	-	-	-	-	-	-
CCOc1cc(S(=O)(=O)NCc2ccccn2)ccc1Cl	-	-	8.28µM	-	-	-
COc1cccc(-c2cc(C(F)(F)F)nc(N3CCCCC3)n2)c1	?	?	.	-	-	?
O=C(c1cc2ccccc2o1)N1CCN(c2ccccc2Cl)CC1	?	-	7.4µM	-	-	.
CNC(=S)NNC(=O)c1sccc1OCc1cccc(C(F)(F)F)c1	-	-	13µM	-	-	?
Oc1cccc2nc3ccccc3nc12	.	?	12µM	.	-	?
CC1CCN(c2nc(-c3ccncc3)nc3ccccc23)CC1	?	7.08µM	4.65µM	-	-	4.15µM
Cc1ccc(S(=O)(=O)CCC(=O)N2CCN(c3ccc(Cl)cc3)CC2)cc1	-	?	?	-	-70	-
SMILES	MARV entry inh	HCV inhibitor	Pf growth 96h	Lassa entry inh	HCMV antiviral	Pf growth 48h
COc1ccccc1OCCn1cc(C#N)c2ccccc21	-	?	-	-	?	?
COc1ccccc1C(=O)Nc1nc(-c2ccc3c(c2)OCCO3)cs1	.	-	-	.	-63.4	-
CCC(=O)N1c2ccccc2CC1C(=O)NCCc1ccc(Cl)cc1 (stereo not drawn)	.	.	.	-	-	.
C=CCn1c(SCC(=O)c2cc(C)n(C(C)COC)c2C)nc2sc(C)c(C)c2c1=O (stereo not drawn)	-	10µM	-	9.2µM	-	-
CC(C)CC(NC(=O)OC(C)(C)C)c1cn([C@@H](Cc2cc3ccccc3[nH]2)C(=O)N2CCN(C(=O)OC(C)(C)C)CC2)nn1 (stereo partly drawn)	.	?	5.2µM	.	-	?
Cc1ccc(C)c(OCCn2cc(/C=C(/C#N)C(=O)NCC3CCCO3)c3ccccc32)c1 (stereo not drawn)	?	-	-	?	-	2.1µM
COc1cc(CO)ccc1OCc1nnnn1-c1ccc(C)cc1	-	-	?	-	-63	-
O=C(Nc1nc2ccccc2n1CCN1CCOCC1)c1ccc(Cn2cc([N+](=O)[O-])cn2)o1	?	-	?	?	-	?
CCCN(CC(=O)Nc1ccccc1Br)CC(=O)Nc1ccc(F)c(F)c1F	?	?	-	-	-	?
CCC(=O)N1CCc2cc(Br)cc(S(=O)(=O)CC(=O)OC)c21	-	-	14.7µM	-	.	?
CCOc1ccccc1CN1CCN(CC2=Cc3cc(OC)ccc3OC2)CC1CCO (stereo not drawn)	.	?	?	.	-	9.28µM
CCCCOc1ccc(C(=O)NCCc2csc(-c3ccc(OC)cc3)n2)cc1	.	.	.	?	-61	.
COc1ccccc1/C=C/CN1CCC(Oc2cc(C(=O)NC3CC3)ccc2OC)CC1	.	-	-	.	-	9.28µM
CC(C)(C)S(=O)(=O)N1C[C@@H]2CC(=O)C=C2[C@H]1CCO	.	.	.	.	-	.
N#C/C(=C/c1cccs1)c1ccccn1	.	?	-	.	-	-
COc1ccc(NS(=O)(=O)c2ccc(C)c(C(=O)OC(C)C(=O)N3CCOCC3)c2)cc1 (stereo not drawn)	?	-	-	-	-	?
Cc1cc(Nc2ccccc2)n(-c2nc3ccccc3[nH]2)n1	?	5.01µM	.	?	-86.0	?
CCN1CCN(CCCNC(=O)c2ccc3c(c2)NC(=O)c2ccccc2S3)CC1	-	10µM	8.3µM	.	-	15µM
Cc1cc(/C=C(\C#N)C(N)=O)c(C)n1-c1ccc(N2CCOCC2)c([N+](=O)[O-])c1	?	?	?	-	-75	?
Cc1cccc(NC(=O)c2cc(S(=O)(=O)c3ccccc3)ccc2Cl)c1	?	7.94µM	-	?	-106.8	.
COc1ccc(CCNC(=O)Cc2c(C)c3c(cc(C)c4c(C)coc43)oc2=O)cc1	-	.	.	-	-	.
CCCSCCCNC(=O)c1sc2nc(C)cc(C)c2c1-n1cccc1	?	.	.	-	-	.
CN(Cc1nc(-c2cccnc2)no1)S(=O)(=O)c1ccc(Br)cc1	-	-	8.3µM	-	-	-
COc1ccc(OC)c(Nc2nc(N)c([N+](=O)[O-])c(N3CCOCC3)n2)c1	.	?	?	.	-	?
O=C(c1cc2ccccc2o1)N1CCN(c2cccc(Cl)c2)CC1	-	-	-	-	-	-
COc1cc(NC(=O)c2cc(-c3cc(F)ccc3OC(C)C)n[nH]2)cc(OC)c1OC	.	.	.	.	-	.
COc1cccc(N(C(=O)CNC(=O)c2ccco2)C(C(=O)NC2CCCCC2)c2ccncc2)c1 (stereo not drawn)	-	-	9.28µM	-	-	-
COCCN(Cc1ccco1)C(=O)C1CCCN(c2ncnc3c2nc2n3CCCCC2)C1 (stereo not drawn)	?	-	4.1µM	11µM	-	?
C#Cc1cccc(Nc2nc(NCCOC)nc3ccsc23)c1	.	.	.	.	-	.
Cc1ccc2c(c1)CC(C)N2S(=O)(=O)c1nnc(NC(=O)c2ccccc2F)s1 (stereo not drawn)	.	.	.	-	-	.
